Among all 16,000 compounds or so, about 5,100 (32%) were called active. Not shown: some 25% with an inconclusive outcome. Calls come from the whole dose curve; as a rule, active = well fitted curve in the direction sought with a large enough effect; inconclusive = small, poorly fitted or top-dose-only effect, or effect the other way; inactive = no such curve, though single readings can be large or run the other way. The list shows a part of the results.
What follows are compounds tested against Cytochrome P450 3A4 (Homo sapiens) (UniProt P08684) (assay: Cytochrome panel assay with activity outcomes). Conditions: recombinant CYP, pro-luciferin dealkylation, luminescence, p450-cyp3a4; series mostly up to 57.1 µM; activity, negative = inhibition: at the top concentration.
Sequence of Cytochrome P450 3A4 (Homo sapiens) (P08684 whole entry, looked up): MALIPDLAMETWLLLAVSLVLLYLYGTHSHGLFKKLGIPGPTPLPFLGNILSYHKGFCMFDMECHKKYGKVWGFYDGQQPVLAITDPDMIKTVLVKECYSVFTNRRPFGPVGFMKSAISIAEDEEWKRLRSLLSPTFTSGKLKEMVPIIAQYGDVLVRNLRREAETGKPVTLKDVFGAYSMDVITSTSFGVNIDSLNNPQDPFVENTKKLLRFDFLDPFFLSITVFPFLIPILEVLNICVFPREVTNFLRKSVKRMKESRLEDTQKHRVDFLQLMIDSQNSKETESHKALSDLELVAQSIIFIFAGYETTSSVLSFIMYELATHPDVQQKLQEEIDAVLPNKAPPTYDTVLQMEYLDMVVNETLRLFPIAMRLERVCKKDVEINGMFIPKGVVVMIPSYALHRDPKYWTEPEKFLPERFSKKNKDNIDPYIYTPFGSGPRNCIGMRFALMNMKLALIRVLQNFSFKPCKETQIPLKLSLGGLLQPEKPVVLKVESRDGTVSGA
% is set by controls: 0 for no effect and ±100 for the full control effect.

AC50, active:
CCOC(=O)c1ccc(Nc2nc(-c3cccnc3)nc3ccccc23)cc1 11.2 µM
COc1ccc(Oc2ncc3nc(C)c(=O)n(Cc4cccs4)c3n2)cc1 3.16 µM
COc1ccc(O[C@H]2C=C[C@@H](c3ccccc3)O[C@@H]2CO/N=C(\C)CCN2CCCCc3nc(C)c(C)cc32)cc1 3.98 µM
COc1ccc(-n2c(=O)cnc3cnc(Oc4cccc(Cl)c4)nc32)cc1 10 µM
COc1ccc(NC(C)=O)cc1NC(=O)CN1CCN(CC(=O)Nc2ccccc2Cl)CC1 12.6 µM
CO[C@H]1COC(=O)[C@H](C)NC(=O)C/C=C\[C@@H](C)[C@@H](NS(=O)(=O)c2ccc(C)cc2)COC(=O)C/C=C\[C@@H]1C 3.98 µM
COc1ccc(NC(=O)CN2CCN(CC(=O)Nc3ccccc3Cl)CC2)cc1 10 µM
CSc1nc2c(c(=O)[nH]1)C(c1ccncc1)C(C(=O)OC(C)C)=C(C)N2 (stereo not drawn) 1.26 µM
O=C(NC(=S)N(Cc1ccccc1)Cc1ccccc1)c1ccccc1F 15.8 µM
COc1cc2nc(N3CCN(C(=O)OCc4ccccc4)[C@H](C(=O)NC(C)(C)C)C3)nc(N)c2cc1OC 3.98 µM
N#Cc1cccc(-c2cc(NCc3cccnc3)ncn2)c1 2.51 µM
FC(F)(F)c1ccccc1-c1nc(NCc2cccs2)c2ccccc2n1 3.98 µM
Nc1ccc(Sc2cnn(-c3ccccc3)c(=O)c2Cl)cc1 8.91 µM
COc1ccc(CNc2cc(-c3cccc(NS(C)(=O)=O)c3)ncn2)c(OC)c1 2.51 µM
O=C(Nc1nnc(C2CC2)s1)C1Cc2ccccc2CN1S(=O)(=O)c1ccccc1F (stereo not drawn) 7.08 µM
Cc1ccc(C)c(S(=O)(=O)NC(C)C(=O)Nc2ccc(-c3nc4ccccc4s3)cc2)c1 (stereo not drawn) 3.55 µM
COCOc1ccc(Br)cc1C(=O)[C@H]1O[C@H]1c1cccc(OC)c1 3.98 µM
Cc1ccc(C)c(-c2cc(C(=O)NCc3cccs3)c3ccccc3n2)c1 1.41 µM
O=c1c(-c2cccs2)nc2cnc(N3CCNCC3)nc2n1-c1ccccc1 25.1 µM
N#CC(=C1CCCC1)c1nc(-c2ccccc2)cs1 15.8 µM
CCOC(=O)c1nnn(-c2nonc2N)c1-c1ccccc1 15.8 µM
COc1ccccc1-c1ccc2ncnc(NCc3cccnc3)c2c1 0.631 µM
Cc1ccc(OCCNC(=O)c2cncc(Br)c2)cc1C 7.08 µM
CCC(Sc1nc2n[nH]c(C)c2c(=N)n1-c1cccc(Cl)c1)C(=O)NCCOC (stereo not drawn) 2.82 µM
CCCc1cc2c(cc1NC(=O)c1ccccc1Cl)OCO2 2.24 µM
Cc1ccc(C(=O)Nc2c(C#N)c(C)c(C)n2Cc2ccccc2)cc1 10 µM
CCCCC[C@H](O)c1cccc(OCc2ccc3ccccc3n2)c1 12.6 µM
COc1ccc(S(=O)(=O)N2CCN(CC(=O)Nc3cc(OC)cc(OC)c3)CC2)cc1 3.98 µM
O=C(Cc1ccc(-n2c(=O)[nH]c3ccccc3c2=O)cc1)N1CCN(c2cccc(Cl)c2)CC1 3.16 µM
Cc1ccc(OCc2ccc(C(=O)Nc3nccs3)o2)cc1C 11.2 µM
COc1ccc(OC)c(C2C3=C(COC3=O)Nc3cc4c(cc32)OCO4)c1 (stereo not drawn) 7.08 µM
c1ccc(-c2ccc(N3CCCC4(CCNCC4)C3)cc2)cc1 12.6 µM
O=C(Nc1cccc(Br)c1)/C(=C\c1cccnc1)NC(=O)c1ccco1 0.501 µM
Cc1ccc(S(=O)(=O)N2CCN(C(=O)C3COc4ccccc4O3)CC2)cc1C (stereo not drawn) 11.2 µM
COC(=O)[C@@]1(Cc2ccc(OC)cc2)[C@H]2c3cc(C(=O)N4CCCC4)n(Cc4cc(F)cc5c4OCOC5)c3C[C@H]2CN1C(=O)c1ccccc1 2.51 µM
CCN1CCc2nc(NC(=O)c3ccc4c(c3)OCCO4)sc2C1 14.1 µM
O=C(c1csnn1)N1CCC[C@@]2(CCN(Cc3nccs3)C2)C1 15.8 µM
Cc1ccc(-c2csc(C(C#N)=C3CCCC3)n2)cc1 20 µM
Cc1cccc(OCCSCc2nc3ccccc3[nH]2)c1 7.08 µM
COC(=O)C1=C(C)OC(N)=C(C#N)C1C1CCCCC1 (stereo not drawn) 7.08 µM
CS(=O)(=O)Nc1cccc(-c2ccc3ncnc(NCCN4CCOCC4)c3c2)c1 15.8 µM
c1ccc(Nc2ncncc2-c2ccc3c(c2)OCO3)cc1 0.794 µM
COc1ccccc1CNc1ccnc(-c2ccc(C(=O)N(C)C)cc2)n1 25.1 µM

AC50, inactive:
CN1CCC(=C2c3ccccc3C=Cc3ccccc32)CC1
O=c1nc(-c2ccccc2)n(-c2ccccc2)c2ncccc12
Cn1c(=O)c(C(=O)CN2CCOCC2)c(N)n(Cc2ccccc2)c1=O

activity, negative = inhibition, inactive:
CCc1ccc(N2CC(C(=O)NC3=NCCS3)CC2=O)cc1 (stereo not drawn) 3.42% [at 2.29 µM]
O=C1COc2ccc(OCc3ccc(F)cc3)cc21 3%
NC(N)=N/N=C\c1ccc(C2CCNCC2)cc1 -4.2% [at 11.4 µM]
C/C(CC(=O)Nc1ccccn1)=N\NC(=O)C(=O)Nc1cccc(Cl)c1C 16.1% [at 2.29 µM]
Cc1noc(C)c1C(=O)OCC(=O)NC(c1ccccc1)c1ccccc1 -8.57% [at 2.29 µM]
COc1nccc(-c2c(-c3ccc(F)cc3)ncn2C2CCC(O)CC2)n1 (stereo not drawn) 1.06%
O=c1[nH]c(=S)[nH]nc1Cc1ccccc1 25.9%
CS(=O)(=O)N1CCC2(CCN(c3ccccc3)CC2)CC1 -15.8%
COc1cccc(OC)c1C(=O)NC(=S)N1CCN(c2ccc(C(F)(F)F)cc2[N+](=O)[O-])CC1 -16.4% [at 2.29 µM]
CCOC(=O)N/N=C1/C[C@@H](O)[C@@H](O)[C@@H]2[C@@H]3C(=O)N(CC)C(=O)[C@H]3CC[C@@H]12 -14.4% [at 11.4 µM]
C[N+](C)(CCCOc1ccccc1)c1ccccc1 -0.656% [at 25.6 µM]
CC1CCC(C(C)C)C(OCC(O)CN2CCN(Cc3ccccc3)CC2)C1 (stereo not drawn) -17.1%
COc1c(Cl)cc(Cl)cc1CNCCNCC(C)O (stereo not drawn) 15.3%
CCCCOc1ccc(C(=O)NCc2ccco2)cc1 -3.62%
Cc1cc([N+](=O)[O-])c(C)c(Br)c1C -7.05% [at 11.4 µM]
Cc1cccc(NC(=S)NC(=O)c2cc(-c3ccccc3)nc3ccccc23)c1 -27.7% [at 11.4 µM]
O=C(O)c1ccc2c(c1)C(=O)N(C(Cc1ccc(O)cc1)C(=O)O)C2=O (stereo not drawn) 5.23%
COC(=O)C1CSC(C(=O)OC)N1C(=O)Nc1ccccc1 (stereo not drawn) -29.1%
Cc1nc2ccc(S(=O)(=O)NC(CC(C)C)C(=O)O)cc2s1 (stereo not drawn) -3.56% [at 2.29 µM]
CN1CCN(c2nc3cc(C(F)(F)F)ccc3n3cccc23)CC1 -28%
C[C@@](N)(C(=O)O)c1ccc(S(=O)(=O)O)cc1 -3.33%
CNC(=O)/C(C#N)=c1\s/c(=C/C(=O)OC)c(=O)n1-c1ccccc1 -3.36%
CCOC(=O)N1CCN(C(=O)c2cnc3n(c2=O)CCS3)CC1 -1.95%
CCOC(=O)c1c(C)[nH]c(C(=O)OCC(=O)NC2CCS(=O)(=O)C2)c1C (stereo not drawn) -4.72%
CCS(=O)(=O)N1CCC(C(=O)NCC2CCCO2)CC1 (stereo not drawn) 1.97%
O=C(O)c1c(-c2c3ccc(=O)cc-3oc3cc(O)ccc23)cc2ccccc2c1-c1ccccc1 -8.67% [at 11.4 µM]
C[C@H](Oc1ccccc1)C(=O)N[C@@H]1C(=O)N2[C@@H]1SC(C)(C)[C@@H]2C(=O)O 2.08% [at 25.6 µM]
c1cncc(CNc2ncn[nH]2)c1 -14.4% [at 11.4 µM]
O=C(OCCCN1CCCCC1)c1ccc(O)cc1 -18%
Cc1cccc(C)c1NC(=O)Nc1ccc(S(N)(=O)=O)cc1 -9.51% [at 11.4 µM]
NC(=O)NC(=O)[C@H]1CCCC[C@@H]1C(=O)O 2.92% [at 11.4 µM]
CCOC(=O)N/N=C1/C[C@@H](O)[C@@H](O)[C@@H]2[C@@H]3C(=O)N(Cc4ccccc4)C(=O)[C@H]3CC[C@H]12 -22% [at 11.4 µM]
Cc1ccc(NC(=O)C2CCN(S(C)(=O)=O)CC2)cc1 0.664% [at 2.29 µM]
Cc1ccc(C(=O)COC(=O)CNC(=O)Cc2ccccc2)cc1[N+](=O)[O-] -4.57%
C#CCOC(=O)Nc1ccc(=O)n(Cc2c(Cl)cccc2Cl)c1 -1.17%
COC(=O)c1nn(-c2ccccc2)c(=O)cc1Oc1ccccc1 -20.9% [at 11.4 µM]
O[C@H](CCCN1CCN(c2ncc(F)cn2)CC1)c1ccc(F)cc1 -19.9%
CCCCn1nc2cc(C(=O)NCC3CC3)ccc2c1OCC -28%
CCN1CCN(c2cc(=O)n(-c3cc(Cl)ccc3C)c(=O)[nH]2)CC1 6.28%
CC(=O)N(CC(=O)O)c1ccccc1C(=O)O -0.567%
Cc1nc(S(=O)(=O)c2cccc(Cl)c2)nc2c1CCC2 18.2% [at 2.29 µM]
CCCCCC/C(C)=C1/SC(=S)NC1=O -11.2% [at 2.29 µM]
O=C(c1ccncc1)N1CCC2(CCN(Cc3nccs3)CC2)CC1 -16.3%
C[C@@H](C1=C(CCN(C)C)Cc2ccccc21)c1ccccn1 -14.4%
CCOC(=O)C1CCCN(S(=O)(=O)c2ccccc2)C1 (stereo not drawn) -22.8%
C[C@H](O/N=C1/[C@H]2O[C@@H]2[C@@H](O)[C@H]2[C@H]1CCn1c(=O)n(-c3ccccc3)c(=O)n12)c1cn([C@H]2COC[C@H]2O)nn1 -7.71% [at 11.4 µM]
Clc1ccc2c(N3CCC(CCC4CCN(c5ncnc6cc(Cl)ccc56)CC4)CC3)ncnc2c1 -31.6% [at 11.4 µM]
CCC(=O)N1CCN(C(=O)c2ccccc2)CC1 6.01%
Cc1cc(C)n(C(=O)c2cc3ccccc3c(=O)o2)n1 3.16%
CN(CC(=O)O/N=C(\N)c1ccccn1)S(=O)(=O)c1ccccc1 3.62%
COC(=O)N1CCC[C@@]2(CCN(C(c3ccccc3)c3ccccc3)C2)C1 -29.5%
Nc1ncnc2nc(N3CCN(CCO)CC3)[nH]c12 -3.68% [at 11.4 µM]
